BoNT F protease: BoNT F light chain protease inhibition. AID 588497. inhibition, % at 10 µM. 360,000 tested, 0.22% active. Multiplex microsphere protease cleavage assay, flow cytometry; in the data active means inhibition above about 35%, passing the limit was not always enough; inconclusive means no clear call, values can overlap the other calls; further: plate controls were buffer without enzyme for full effect and enzyme alone for no effect
Anthrax LF inh2: blocks Bacillus anthracis lethal factor protease; P15917; multiplex microsphere protease cleavage assay, LF; inhibition, % at 10 µM; 360,000 tested, 0.12% active; AID 588501; further: plate controls were buffer without enzyme for full effect and enzyme alone for no effect
Target sequence (P15917 whole entry, looked up): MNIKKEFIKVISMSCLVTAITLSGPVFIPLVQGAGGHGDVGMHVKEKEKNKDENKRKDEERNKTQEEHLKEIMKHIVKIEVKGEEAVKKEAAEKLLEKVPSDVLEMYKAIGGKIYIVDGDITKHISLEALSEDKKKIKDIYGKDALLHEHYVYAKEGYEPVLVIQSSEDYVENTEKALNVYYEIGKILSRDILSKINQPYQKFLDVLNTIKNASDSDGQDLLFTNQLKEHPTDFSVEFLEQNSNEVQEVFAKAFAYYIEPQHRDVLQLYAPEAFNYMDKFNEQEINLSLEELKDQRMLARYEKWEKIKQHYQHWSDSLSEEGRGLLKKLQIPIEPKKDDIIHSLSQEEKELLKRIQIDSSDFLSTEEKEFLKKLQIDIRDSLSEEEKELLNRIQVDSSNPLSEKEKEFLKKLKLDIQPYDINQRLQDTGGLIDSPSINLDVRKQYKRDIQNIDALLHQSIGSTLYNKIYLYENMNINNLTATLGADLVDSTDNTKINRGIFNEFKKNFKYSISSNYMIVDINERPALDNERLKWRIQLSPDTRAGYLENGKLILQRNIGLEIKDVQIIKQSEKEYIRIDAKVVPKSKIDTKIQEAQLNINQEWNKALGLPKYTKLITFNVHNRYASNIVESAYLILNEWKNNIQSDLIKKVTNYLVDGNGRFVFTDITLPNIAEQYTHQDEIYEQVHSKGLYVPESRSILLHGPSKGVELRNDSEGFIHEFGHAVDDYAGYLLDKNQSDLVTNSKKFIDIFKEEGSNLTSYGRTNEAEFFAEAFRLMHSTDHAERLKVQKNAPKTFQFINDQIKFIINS
Autofluor counter: compound fluorescence in toxin protease inhibitor counterscreen; compound autofluorescence counterscreen, microsphere flow cytometry; hits give high values; fluorescence intensity (test concentration not listed); 360,000 tested, 3.1% active; AID 624483; in the data active means fluorescence intensity above about 16000; inconclusive means no clear call, values can overlap the other calls
BoNT A protease: inhibitors of Botulinum neurotoxin A light chain protease; 360,000 tested, 0.17% active; multiplex microsphere protease substrate cleavage, flow cytometry; AID 588499; inhibition, % at 10 µM; further: plate controls were buffer without enzyme for full effect and enzyme alone for no effect
PriA SSB inh: blocks PriA binding to SSB C-terminal tail | AID 1272365 | AlphaScreen SSBct-PriA binding, biotinylated peptide | inhibition, % at 33 µM | 430,000 tested, 0.6% active; in the data active means inhibition mostly above about 37%, no sharp cut-off; inactive means mostly below about 20%;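 further: plate controls were negative control peptide for no effect and reference peptide for full effect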
* = called active by the depositor; ? = inconclusive; nt = not tested or not shown; ! = not confirmed by another sample. A selection: hits, their analogues and other compounds. The true share with any hit is near 3.1%. Unless noted, no stated cut-off is given here; in the data, active means inhibition above about 30%; inconclusive means no clear call, values can overlap the other calls; inactive means below that.

SMILES | BoNT F protease | Anthrax LF inh2 | Autofluor counter | BoNT A protease | PriA SSB inh
CCOC(=O)CSc1nnc(CNC(=O)c2ccccc2F)n1-c1cccc(C(F)(F)F)c1 | nt | nt | nt | nt | -18
O=C(NCCOc1ccccc1)N1CCC(c2ccsc2)CC1 | nt | nt | nt | nt | -8
Nc1ccc(N=Nc2ccccc2O)c(N)c1 | nt | nt | nt | nt | 68*
O=c1ccc(-c2cccs2)nn1CCCNS(=O)(=O)c1ccccc1C(F)(F)F | nt | nt | nt | nt | -3
Cc1ccc(S(=O)(=O)NC(=O)Nc2ccc(F)cc2)cc1 | 3 | -2 | 16339* | 0 | -1
NCC(O)(c1cccs1)C1CC1 (stereo not given) | nt | nt | nt | nt | 1
O=C(O)c1ccc(NS(=O)(=O)c2ccc(Cl)cc2)cc1 | -2 | -5 | 21092* | -1 | -9
O=C(c1ccoc1)N1CCC(CNC(=O)C2(c3cccs3)CCCC2)CC1 | nt | nt | nt | nt | -1
COC(=O)c1cc(NC(=O)Nc2cc(OC)ccc2OC)cc(C(=O)OC)c1 | -2 | -2 | 23932* | 0 | -10
O=C(Nc1ccc(CN2CCOCC2)cc1)c1cccc(F)c1 | 1 | 0 | 18588* | 3 | -6
Cc1cc(NC(=O)CSc2nc3ccccc3n2CC(=O)N2CC(C)CC(C)C2)no1 (stereo not given) | -1 | -2 | 23778* | ? | -19
CC(=O)Nc1ccc(S(=O)(=O)NCc2ccc(C)cc2)cc1 | 3 | 0 | 4322 | 0 | -8
CC1CN/C(=C\C(=O)c2ccccc2)C(=O)N1 (stereo not given) | 7 | -3 | 3001 | -1 | nt
Cc1ccc(N(CN2CCCC2=O)C(=O)c2ccc(C)c(C)c2)cc1 | 3 | -1 | 21259* | ? | -1
CCc1ccc2oc(-c3ccc(OC)cc3)cc(=Nc3c(C)n(C)n(-c4ccccc4)c3=O)c2c1 | 4 | -8 | 4584 | -1 | 44*
O=C(NC1CCCc2ccccc21)C1CCN(S(=O)(=O)N2CCCCCC2)CC1 (stereo not given) | 6 | 3 | 21253* | 3 | -4
Cc1ccc(CN(C)C(=O)c2ccccc2Oc2ccccc2)o1 | 5 | -2 | 21202* | 3 | -5
COc1ccc(S(=O)(=O)Nc2cccc(NC(C)=O)c2)cc1 | -9 | -4 | 17504* | -7 | -12
Cc1ccc(-c2nc(CSCC(=O)NCCN3CCN(Cc4ccccc4)CC3)c(C)o2)cc1 | -5 | -3 | 17085* | -3 | 0
CC1(C)NC(=O)N(CCCCOc2ccc(Cl)cc2)C1=O | -6 | 0 | 23237* | -3 | -6
C=CCN1C(=O)C(C)(C)COc2cc(NC(=O)COc3ccccc3C)ccc21 | nt | nt | nt | nt | 20
Cc1nc2cc(NC(=O)CN(C)c3nc4ccccc4s3)ccc2s1 | nt | nt | nt | nt | -11
CSc1nc(C)cc(SCC(=O)Nc2ccccc2)n1 | -3 | 1 | 23915* | -1 | -20
COC(=O)c1c(NC(=O)c2sc3ccccc3c2Cl)sc2c1CC(C)(C)NC2(C)C | nt | nt | nt | nt | -7
O=C(Cn1cnc2ccccc2c1=O)N1CCC[C@H](c2nnc(-c3cccs3)o2)C1 | nt | nt | nt | nt | -8
SMILES | BoNT F protease | Anthrax LF inh2 | Autofluor counter | BoNT A protease | PriA SSB inh
CC(C)c1ccc(CC(=O)N2CCNC(=O)C2(C)C)cc1 | nt | nt | nt | nt | -2
CSc1ccc(-c2nc3c(c(SC)n2)Cc2ccccc2O3)cc1 | nt | nt | nt | nt | -2
O=C1CSC(=NN=Cc2c[nH]c3ccccc23)N1 | nt | nt | nt | nt | -2
Oc1[nH]c2ccccc2c1N=NC(=S)N1CCOCC1 | 5 | 9 | 4487 | 5 | 59*
COc1cccc(C2c3c(oc4ccc(Cl)cc4c3=O)C(=O)N2c2cc(C)on2)c1OC (stereo not given) | -2 | -5 | 16528* | -1 | -10
Cc1ccc(CC(NC(=O)c2ccccc2)C(=O)NC(C)C(=O)O)cc1 (stereo not given) | 3 | 3 | 21689* | 5 | -10
O=C(CCC(=O)OCC(=O)c1ccccc1)Nc1cccc2cccnc12 | -11 | -3 | 9177 | -1 | -4
CC1=CC(C)(C)Nc2ccccc21 | ? | ? | 5346 | ? | 53*!
CC(C)C(=O)Nc1cccc(C(=O)NCc2ccc3c(c2)OCO3)c1 | 3 | 1 | 9948 | -1 | -13
COC(=O)C1CCN(S(=O)(=O)c2ccc(OC)cc2)CC1 | -4 | 1 | 24359* | -2 | -8
O=C(CCOc1ccccc1)Nc1nc2cc3c(cc2s1)OCO3 | nt | nt | nt | nt | -23
Cc1cc(C)n2nc(SC(C)C(=O)N3CCC4(CC3)OCCO4)nc2n1 (stereo not given) | -6 | -1 | 24597* | ? | -8
CCOC(=O)C1=C(c2ccccc2)N=c2sc(=Cc3cc(OC)c(OC)c(OC)c3)c(=O)n2C1c1cccs1 (stereo not given) | 18 | 37* | 3180 | 32* | -10
Cc1cc(NC(=O)c2cc3ccccc3o2)n(-c2nc3ccccc3s2)n1 | nt | nt | nt | nt | -3
CCCCn1cnc2cc(NCc3cccc(OC)c3O)ccc21 | -8 | -5 | 20423* | ? | 26
COc1ccc(-c2noc(CSc3nc4ccsc4c(=O)n3-c3ccccc3)n2)c(OC)c1 | nt | nt | nt | nt | -3
CCOc1ccc(-c2cc(=O)n(Cc3ccccc3Cl)cn2)cc1 | nt | nt | nt | nt | -5
CCOC(=O)c1c(S(=O)(=O)N2CCN(c3ccccc3Cl)CC2)n[nH]c1CC | nt | nt | nt | nt | 5
CC(Cc1ccccc1)NC(=O)C1COc2ccccc2O1 (stereo not given) | nt | nt | nt | nt | -16
Cn1cccc1C(=O)NS(=O)(=O)c1ccccc1Cl | 13 | -7 | 13674 | ? | -2
COc1cccc(C(=O)NCC(=O)NN=Cc2cn[nH]c2-c2ccccc2)c1 | nt | nt | nt | nt | -5
CCCCCOc1ccc(C(=O)CCN2CCOCC2)cc1 | -5 | -1 | 3418 | 2 | 9
CCOC(=O)c1c(C)[nH]c(C)c1C(=O)COC(=O)c1ccc(S(=O)(=O)N(CC)CC)cc1 | -3 | -7 | 16763* | ? | 16
O=C1CCCC(O)=C1C(C#Cc1ccccc1)C1=C(O)CCCC1=O | -7 | 1 | 17723* | -4 | -1
O=S(=O)(NCC1CCCO1)c1ccc(-c2ccc(S(=O)(=O)NCC3CCCO3)cc2)cc1 (stereo not given) | -4 | 5 | 3974 | -1 | -2
SMILES | BoNT F protease | Anthrax LF inh2 | Autofluor counter | BoNT A protease | PriA SSB inh
CC/C(O)=C(\C#N)c1nnc2n1CCCCC2 | 1 | 0 | 20206* | 1 | -17
CC(C)OC(=O)CSc1nnc(-c2ccccn2)n1C | -6 | -4 | 17273* | -1 | -9
Cc1cccc2sc(N(CCCn3ccnc3)C(=O)c3ccco3)nc12 | nt | nt | nt | nt | 45*
CC1(C)Cc2c(sc3ncnc(N)c23)CO1 | 6 | -8 | 18415* | 4 | 6
COCC(=O)Nc1cc(C)nn1-c1nc2c(cnn2-c2ccc(F)cc2)c(=O)[nH]1 | nt | nt | nt | nt | 8
CN1C(=O)CC(N2CCC(c3nc4ccccc4s3)CC2)C1=O (stereo not given) | -8 | 1 | 4687 | 1 | 1
COc1ccc(CNC(=O)COc2ccc([N+](=O)[O-])cc2)cc1 | 5 | -9 | 19432* | 2 | 13
COC(=O)c1cccc(NC(=O)CSc2nc(=O)cc(N)n2-c2ccccc2)c1 | 0 | -3 | 16937* | -1 | 9
